We go through 39 compounds from PubChem BioAssay (NCATS).

Results filed as inconclusive are left out. Entries that show only a call come without a potency. Unmarked numbers belong to inactive results. The source made the active and inactive calls. Calls follow the shape of the dose curve; as a rule, active = well fitted cell-killing curve with a large enough effect; inconclusive = small, poorly fitted or top-dose-only effect, or effect the other way; inactive = flat fitted curve, though single readings scatter. Where a SMILES comes first, the peptide text is derived from it. The star is where a group is joined. PhAc = O=C(Cc1ccccc1)*

For the assay, the system named is Tov112D. The experiment in a line: Primary qHTS to identify gynecologic anti-cancer compounds using libraries of approved drugs and bioactive compounds (AID 1345084). Also: nearly all actives have a fitted effect of over 55% in size. The note with it: Gynecologic cancer cell panel viability, ATPlite luminescence, 48 h; series mostly up to 57.5 µM. In outline:
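48 h compound exposure at 37 C, 5% CO2; five-point qHTS. ATPlite luminescence readout of cell ATP.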
For `COC1CC(O[C@H]2CC[C@@]3(C)C(=CC[C@]4(O)C3[C@H](O)[C@@H](O)[C@]3(C)[C@@H]([C@H](C)O)CC[C@@]34O)C2)OC(C)C1OC1CC(OC)C(OC2CC(OC)C(OC3OC(C)C(OC4OC(CO)C(O)C(O)C4O)C(OC)C3O)C(C)O2)C(C)O1` (some centres undefined), the activity change, negative = cytotoxicity is 1.61% [at 11.6 µM].
As for `C=C1CCC2[C@](C)(CO)CCC[C@@]2(C)[C@@H]1CCC1=CCOC1=O` (some centres undefined), the Potency entry was “inactive”.
Same read-out and setting: then `C=C1CCC[C@]2(C)CC[C@@](O)(C(=C)C(=O)O)C[C@@H]12`, with “inactive”; and `CC1CC(=O)[C@]2(O)C(C(=O)OCCc3ccc(O)cc3)=CO[C@@H](O[C@@H]3O[C@H](CO)[C@@H](O)[C@H](O)[C@H]3O)[C@H]12` (some centres undefined), with “inactive”.
Still for that read-out and setting: with `COC(=O)C1=COC(O[C@@H]2O[C@H](CO)[C@@H](O)[C@H](O)[C@H]2O)[C@@H]2[C@@](C)(O)[C@@H](OC(=O)/C=C/c3ccccc3)C[C@]12O` (some centres undefined) the entry was “inactive”.
Turning to `CCC[C@H](N[C@@H](C)C(=O)N1[C@H](C(=O)O)C[C@@H]2CCCC[C@@H]21)C(=O)O`, the Potency entry was “inactive”.
As to `CC1OC(OC2C(OC(=O)[C@]34CCC(C)(C)C[C@H]3C3=CCC5[C@@]6(C)CC[C@H](OC7OC(C(=O)O)C(O)C(O)C7O)C(C)(C)C6CC[C@@]5(C)[C@]3(C)CC4O)OC(CO)C2O)C(O)C(O)C1OC1OCC(O)C(O)C1O` (some centres undefined), the activity change, negative = cytotoxicity is -3.39% [at 11.6 µM].
Regarding `CCOC(=O)CNC(=O)[C@@H]1CCCN1C(=O)Cc1ccccc1` (PhAc-Pro-Gly-OEt), the Potency entry is “inactive”.
For `C/C(=C\CC[C@H](CO)[C@@H]1CC[C@]2(C)C3=C(CC[C@@]12C)[C@@]1(C)CCC(=O)C(C)(C)C1CC3)C(=O)O` (some centres undefined), the Potency entry was “inactive”.
For `C=C1CCC2C(C)(C)CCC[C@]2(C)[C@H]1CC/C(C)=C/C(=O)O` (some centres undefined), the Potency result was “inactive”.
The same measure, in the same setting: then `COCC1OC(OC(C)(C)C2CCC3(C)C=C(C4CCC5C4(C)CC(O)C4OC(C(C)(C)O)CCC45C)CCC3O2)C(NC(C)=O)C(O)C1O` (centres undefined), with “inactive”.
Still for that read-out and setting: with `C=C1CCC2[C@](C)(CCC[C@]2(C)C(=O)O)[C@H]1CC/C(C)=C/C(=O)OC` (some centres undefined) the entry was “inactive”; with `COC(=O)c1c(CC=C(C)C)c(OC2OC(CO)C(O)C(O)C2O)c2ccccc2c1OC1OC(CO)C(O)C(O)C1O` (centres undefined), “inactive”; with `O=C(Cc1ccccc1)OC[C@H]1O[C@H](O[C@H]2O[C@H](CO)[C@@H](O)[C@H](O)[C@H]2O)[C@H](O)[C@@H](O)[C@@H]1O`, “inactive”.
Regarding `CC1=C2C[C@H]3OC(=O)[C@H](O)[C@@]4(O)[C@@H](C)[C@@H](O)[C@H](O)C([C@@]2(C)[C@H](O)[C@@H](O)C1)[C@@]34C` (some centres undefined), the Potency entry is “inactive”.
Regarding `CC1CC(=O)C2=C(O1)OC1(C)CCC3C(C)(C)C4OC4C(=O)C3(C)C1C2` (centres undefined), the Potency result was “inactive”.
On the same count and under the same terms, then `COc1ccnc(CCc2nc3ncccc3[nH]2)c1`, with “inactive”; and `C/C(=C/CO)CC[C@H]1[C@]2(C)C[C@H](O)CC(C)(C)[C@H]2CC[C@]1(C)O`, with “inactive”.
On the same count and under the same terms, with `COc1c2c(c(C)c3c1C(=O)OC3)OC1(C)CC(O)C34OC(O)(CCC3(C)C1C2)OC4(C)C` (centres undefined) the entry was “inactive”; with `COC(=O)[C@]1(Cc2ccc(O)c(CC=C(C)C)c2)OC(=O)C(O)=C1c1ccc(O)cc1`, “inactive”; with `COc1cnc(-c2ccc(Cn3c(CC(C)(C)C(=O)O)c(SC(C)(C)C)c4cc(OC[C@@H]5Cc6ccccc6N5C(C)=O)ccc43)cc2)nc1`, “inactive”.
Same read-out and setting: then `CCC(C)C(=O)O[C@H]1C[C@](C)(O)[C@]23OC(C)(C)[C@H](C[C@H](OC(=O)c4ccccc4)[C@]2(COC(C)=O)[C@H]1OC(=O)C(C)CC)[C@H]3OC(C)=O` (some centres undefined), with “inactive”; and `CC1CC2(O)OC(=O)C3=C2C(CCC3)[C@@]12C[C@@H](c1ccoc1)OC2=O` (some centres undefined), with “inactive”; and `COc1cc(C(C)=O)ccc1O[C@@H]1O[C@H](CO)[C@@H](O)[C@H](O)[C@H]1O`, with “inactive”.
In the case of `COC(=O)C1=COC(OC2OC(CO)C(O)C(O)C2O)C2C(C)C(OC(C)=O)C(OC(=O)c3ccccc3)C12` (centres undefined), the Potency result is “inactive”.
On the same count and under the same terms, with `COc1ccnc2[nH]cc(C(=O)C(=O)N3CCN(C(=O)c4ccccc4)CC3C)c12` (centres undefined) the entry was “inactive”.
In the case of `C[C@@H]1O[C@@H](O[C@H]2[C@H](O)[C@@H](O)[C@H](OC[C@H]3O[C@@H](OC(=O)[C@]45CCC(C)(C)C[C@H]4C4=CCC6[C@@]7(C)C[C@@H](O)[C@H](O)[C@@](C)(CO)C7[C@H](O)C[C@@]6(C)[C@]4(C)CC5)[C@H](O)[C@@H](O)[C@@H]3O)O[C@@H]2CO)[C@H](O)[C@H](O)[C@H]1O` (some centres undefined), the activity change, negative = cytotoxicity was -3.4% [at 11.6 µM].
`O=C(CC1CC(c2ccc(F)cc2F)=NO1)N1CCOCC1` (centres undefined): the Potency result was “inactive”.
Still for that read-out and setting: then `COC(=O)C1=CO[C@@H](O[C@@H]2O[C@H](CO)[C@@H](O)[C@H](O)[C@H]2O)[C@@H]2[C@@H](C(=O)O)CC[C@H]12`, with “inactive”.
Consider `C[C@@H]1O[C@@H](OC2C(CO)OC(OCC3OC(OC(=O)[C@]45CCC(C)(C)CC4C4=CCC6[C@@]7(C)CC[C@@H](O)[C@](C)(C(=O)O)C7CC[C@@]6(C)[C@]4(C)CC5)C(O)C(O)C3O)C(O)C2O)[C@H](O)[C@H](O)[C@H]1O` (some centres undefined), for which the activity change, negative = cytotoxicity was 2.63% [at 11.6 µM].
Regarding `OC[C@H]1O[C@@H](OC[C@H]2O[C@@H](OCc3ccccc3)[C@H](O)[C@@H](O)[C@@H]2O)[C@H](O)[C@@H](O)[C@@H]1O`, the Potency entry was “inactive”.
Still for that read-out and setting: then `COC1OC(O)C2(CCC3(O2)C(C)CC2OC(=O)C4(C)CCCC3(C)C24)C1O` (centres undefined), with “inactive”; and `C=C1C(OC(C)=O)C(=O)C2C(C)(C)C(O)CCC2(C)C1CC(OC(C)=O)/C(C)=C/COC(C)=O` (centres undefined), with “inactive”; and `C/C(=C\CO)CC/C=C(\C)C(=O)O[C@@H]1O[C@H](CO)[C@@H](O)[C@H](O)[C@H]1O`, with “inactive”.
On the same count and under the same terms, with `CC(=O)c1c(C)cccc1O[C@@H]1O[C@H](CO)[C@@H](O)[C@H](O)[C@H]1O` the entry was “inactive”.
On the same count and under the same terms, with `CC(=O)O[C@@H]1C=C2[C@H](CC[C@@]3(C)[C@@]2(O)CC[C@H]2Cc4c([nH]c5ccccc45)[C@@]23C)O[C@@H]1C(C)(C)O` the entry was “inactive”; with `C=CC1(C)CC=C2C(CCC3C(C)(C(=O)O)CCCC23C)C1` (centres undefined), “inactive”.
As to `CC(C)c1ccc2c(c1)C(=O)CC1C(C)(C(=O)O)CCCC21C` (centres undefined), the Potency entry was “inactive”.
Turning to `CC(C)CC(=O)O[C@@H]1O[C@H](CO)[C@@H](O[C@H]2O[C@H](C)[C@@H](N[C@H]3C=C(CO)[C@@H](O[C@H]4O[C@H](CO)[C@@H](O[C@H]5O[C@H](CO)[C@@H](O[C@H]6O[C@H](CO)[C@@H](O)[C@H](O)[C@H]6O)[C@H](O)[C@H]5O)[C@H](O)[C@H]4O)[C@H](O)[C@H]3O)[C@H](O)[C@H]2O)[C@H](O)[C@H]1O`, the activity change, negative = cytotoxicity was -0.277% [at 11.6 µM].
